From ChEMBL document CHEMBL2218924, “A broad activity screen in support of a chemogenomic map for kinase signalling research and drug discovery” (Biochem J, 2013)

Legend:
[1] = molecular target: T1, Serine/threonine-protein kinase 17A (Homo sapiens) (UniProt Q9UEE5); conditions: at 10 µM
T1 sequence (whole entry): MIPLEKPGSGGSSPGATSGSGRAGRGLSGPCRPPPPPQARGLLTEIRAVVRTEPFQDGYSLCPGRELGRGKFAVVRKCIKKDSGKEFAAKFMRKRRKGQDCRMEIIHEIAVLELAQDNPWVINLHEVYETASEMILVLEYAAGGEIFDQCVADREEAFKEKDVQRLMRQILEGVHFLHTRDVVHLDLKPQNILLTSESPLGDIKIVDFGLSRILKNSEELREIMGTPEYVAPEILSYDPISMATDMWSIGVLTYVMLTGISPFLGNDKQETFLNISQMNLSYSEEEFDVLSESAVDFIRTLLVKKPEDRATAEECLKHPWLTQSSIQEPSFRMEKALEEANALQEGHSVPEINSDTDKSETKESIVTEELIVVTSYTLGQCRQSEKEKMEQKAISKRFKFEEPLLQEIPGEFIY

[2] = molecular target: T2, Dual specificity tyrosine-phosphorylation-regulated kinase 2 (Homo sapiens) (UniProt Q92630); conditions: at 1 µM
T2 sequence (whole entry): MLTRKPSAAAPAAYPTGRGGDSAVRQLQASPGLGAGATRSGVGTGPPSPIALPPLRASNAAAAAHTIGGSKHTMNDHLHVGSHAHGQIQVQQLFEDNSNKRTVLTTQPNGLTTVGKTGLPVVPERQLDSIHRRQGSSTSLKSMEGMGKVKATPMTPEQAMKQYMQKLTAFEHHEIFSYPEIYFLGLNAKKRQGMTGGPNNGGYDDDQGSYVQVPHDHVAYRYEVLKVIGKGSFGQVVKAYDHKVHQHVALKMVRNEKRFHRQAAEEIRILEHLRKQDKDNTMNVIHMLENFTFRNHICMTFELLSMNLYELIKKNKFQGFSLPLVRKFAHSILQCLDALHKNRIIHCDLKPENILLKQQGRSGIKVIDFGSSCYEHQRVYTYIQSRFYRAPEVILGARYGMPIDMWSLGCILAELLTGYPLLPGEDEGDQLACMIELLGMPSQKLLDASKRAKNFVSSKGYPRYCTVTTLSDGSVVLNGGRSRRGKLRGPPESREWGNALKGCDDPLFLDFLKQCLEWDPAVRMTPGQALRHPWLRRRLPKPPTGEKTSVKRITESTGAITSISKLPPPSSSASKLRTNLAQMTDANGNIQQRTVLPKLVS

[3] = molecular target: T2, Dual specificity tyrosine-phosphorylation-regulated kinase 2 (Homo sapiens); conditions: at 10 µM
[4] = molecular target: T3, Ephrin type-A receptor 1 (Homo sapiens) (UniProt P21709); conditions: at 1 µM
T3 sequence (whole entry): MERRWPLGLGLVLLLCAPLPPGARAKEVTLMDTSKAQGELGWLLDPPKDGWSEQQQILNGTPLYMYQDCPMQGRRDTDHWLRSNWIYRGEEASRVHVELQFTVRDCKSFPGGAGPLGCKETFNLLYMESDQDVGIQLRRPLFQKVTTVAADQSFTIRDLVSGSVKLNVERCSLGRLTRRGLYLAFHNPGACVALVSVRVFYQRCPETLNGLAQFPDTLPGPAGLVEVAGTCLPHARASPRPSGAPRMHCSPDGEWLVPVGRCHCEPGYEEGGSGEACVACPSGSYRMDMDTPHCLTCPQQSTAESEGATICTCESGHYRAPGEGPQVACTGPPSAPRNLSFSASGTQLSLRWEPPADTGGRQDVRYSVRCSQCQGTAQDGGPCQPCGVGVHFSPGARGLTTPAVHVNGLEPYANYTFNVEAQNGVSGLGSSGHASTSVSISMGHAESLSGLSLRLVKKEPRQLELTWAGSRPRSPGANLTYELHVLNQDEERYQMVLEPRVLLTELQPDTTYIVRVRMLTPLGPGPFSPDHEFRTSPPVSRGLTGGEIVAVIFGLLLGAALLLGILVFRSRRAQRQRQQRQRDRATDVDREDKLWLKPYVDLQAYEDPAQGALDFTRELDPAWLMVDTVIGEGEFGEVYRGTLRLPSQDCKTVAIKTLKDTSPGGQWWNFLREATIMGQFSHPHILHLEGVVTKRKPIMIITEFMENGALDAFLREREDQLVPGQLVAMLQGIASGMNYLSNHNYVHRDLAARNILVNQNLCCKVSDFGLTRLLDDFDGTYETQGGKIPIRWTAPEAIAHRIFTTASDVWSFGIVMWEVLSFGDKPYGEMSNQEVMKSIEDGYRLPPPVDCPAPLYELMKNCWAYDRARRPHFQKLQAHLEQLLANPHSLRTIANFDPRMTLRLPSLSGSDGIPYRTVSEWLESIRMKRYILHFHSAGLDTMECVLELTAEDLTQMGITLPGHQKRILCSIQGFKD

[5] = molecular target: T3, Ephrin type-A receptor 1 (Homo sapiens); conditions: at 10 µM
[6] = molecular target: Ephrin type-A receptor 2 (Homo sapiens) (UniProt P29317); conditions: at 1 µM
Ephrin type-A receptor 2 (Homo sapiens), sequence (P29317 whole entry): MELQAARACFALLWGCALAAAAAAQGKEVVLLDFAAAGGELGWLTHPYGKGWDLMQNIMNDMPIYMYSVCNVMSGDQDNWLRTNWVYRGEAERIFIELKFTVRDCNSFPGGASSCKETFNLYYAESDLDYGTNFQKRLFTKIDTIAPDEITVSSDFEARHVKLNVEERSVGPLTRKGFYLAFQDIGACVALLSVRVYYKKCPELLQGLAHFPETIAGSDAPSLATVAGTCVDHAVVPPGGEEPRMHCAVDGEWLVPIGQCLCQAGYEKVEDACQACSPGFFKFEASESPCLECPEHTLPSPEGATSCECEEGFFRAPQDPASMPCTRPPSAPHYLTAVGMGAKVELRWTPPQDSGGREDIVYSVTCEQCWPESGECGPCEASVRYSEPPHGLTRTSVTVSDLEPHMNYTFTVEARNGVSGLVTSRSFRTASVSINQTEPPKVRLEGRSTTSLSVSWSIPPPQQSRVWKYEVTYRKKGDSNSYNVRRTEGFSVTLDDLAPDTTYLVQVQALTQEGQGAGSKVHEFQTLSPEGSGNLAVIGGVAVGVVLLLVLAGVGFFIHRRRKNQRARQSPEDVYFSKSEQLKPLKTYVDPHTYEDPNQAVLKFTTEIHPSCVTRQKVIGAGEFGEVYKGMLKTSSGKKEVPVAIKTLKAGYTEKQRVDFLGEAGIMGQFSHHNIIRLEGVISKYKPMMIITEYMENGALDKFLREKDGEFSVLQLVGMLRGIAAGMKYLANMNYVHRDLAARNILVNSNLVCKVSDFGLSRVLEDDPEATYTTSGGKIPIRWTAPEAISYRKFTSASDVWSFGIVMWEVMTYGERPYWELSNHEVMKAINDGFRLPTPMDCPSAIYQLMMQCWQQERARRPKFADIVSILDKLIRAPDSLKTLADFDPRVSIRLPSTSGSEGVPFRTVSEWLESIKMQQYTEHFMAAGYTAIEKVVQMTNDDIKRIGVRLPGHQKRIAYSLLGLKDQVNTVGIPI

[7] = molecular target: Ephrin type-A receptor 2 (Homo sapiens) (UniProt P29317); conditions: at 10 µM
[8] = molecular target: T4, Ephrin type-A receptor 3 (Homo sapiens) (UniProt P29320); conditions: at 1 µM
T4 sequence (whole entry): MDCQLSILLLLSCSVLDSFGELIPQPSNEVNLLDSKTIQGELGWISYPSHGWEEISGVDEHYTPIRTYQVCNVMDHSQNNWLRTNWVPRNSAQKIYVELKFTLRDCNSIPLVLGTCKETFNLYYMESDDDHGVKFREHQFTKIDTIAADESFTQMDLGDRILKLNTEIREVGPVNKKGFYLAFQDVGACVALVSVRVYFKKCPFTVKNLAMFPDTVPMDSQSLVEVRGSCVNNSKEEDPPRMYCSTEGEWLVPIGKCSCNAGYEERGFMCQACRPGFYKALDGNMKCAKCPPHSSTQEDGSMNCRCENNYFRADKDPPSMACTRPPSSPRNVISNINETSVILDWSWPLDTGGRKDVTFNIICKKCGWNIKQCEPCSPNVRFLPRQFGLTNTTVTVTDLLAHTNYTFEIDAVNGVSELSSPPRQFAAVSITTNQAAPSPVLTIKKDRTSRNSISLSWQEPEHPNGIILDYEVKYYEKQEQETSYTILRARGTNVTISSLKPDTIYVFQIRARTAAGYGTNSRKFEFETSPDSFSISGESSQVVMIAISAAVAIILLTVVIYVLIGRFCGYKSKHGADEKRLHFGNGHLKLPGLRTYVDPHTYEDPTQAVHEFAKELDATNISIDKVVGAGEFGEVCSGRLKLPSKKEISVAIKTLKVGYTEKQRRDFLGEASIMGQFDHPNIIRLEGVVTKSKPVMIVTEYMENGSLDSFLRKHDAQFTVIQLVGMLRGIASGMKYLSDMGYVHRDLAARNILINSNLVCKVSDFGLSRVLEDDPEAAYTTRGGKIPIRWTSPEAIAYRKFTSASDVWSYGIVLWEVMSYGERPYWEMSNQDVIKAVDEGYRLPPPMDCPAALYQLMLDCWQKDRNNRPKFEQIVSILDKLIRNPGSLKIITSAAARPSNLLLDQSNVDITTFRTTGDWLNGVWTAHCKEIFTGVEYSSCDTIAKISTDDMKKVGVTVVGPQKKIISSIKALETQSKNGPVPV

[9] = molecular target: T4, Ephrin type-A receptor 3 (Homo sapiens); conditions: at 10 µM
[10] = molecular target: Ephrin type-A receptor 4 (Homo sapiens) (UniProt P54764); conditions: at 1 µM
Ephrin type-A receptor 4 (Homo sapiens), sequence (P54764 whole entry): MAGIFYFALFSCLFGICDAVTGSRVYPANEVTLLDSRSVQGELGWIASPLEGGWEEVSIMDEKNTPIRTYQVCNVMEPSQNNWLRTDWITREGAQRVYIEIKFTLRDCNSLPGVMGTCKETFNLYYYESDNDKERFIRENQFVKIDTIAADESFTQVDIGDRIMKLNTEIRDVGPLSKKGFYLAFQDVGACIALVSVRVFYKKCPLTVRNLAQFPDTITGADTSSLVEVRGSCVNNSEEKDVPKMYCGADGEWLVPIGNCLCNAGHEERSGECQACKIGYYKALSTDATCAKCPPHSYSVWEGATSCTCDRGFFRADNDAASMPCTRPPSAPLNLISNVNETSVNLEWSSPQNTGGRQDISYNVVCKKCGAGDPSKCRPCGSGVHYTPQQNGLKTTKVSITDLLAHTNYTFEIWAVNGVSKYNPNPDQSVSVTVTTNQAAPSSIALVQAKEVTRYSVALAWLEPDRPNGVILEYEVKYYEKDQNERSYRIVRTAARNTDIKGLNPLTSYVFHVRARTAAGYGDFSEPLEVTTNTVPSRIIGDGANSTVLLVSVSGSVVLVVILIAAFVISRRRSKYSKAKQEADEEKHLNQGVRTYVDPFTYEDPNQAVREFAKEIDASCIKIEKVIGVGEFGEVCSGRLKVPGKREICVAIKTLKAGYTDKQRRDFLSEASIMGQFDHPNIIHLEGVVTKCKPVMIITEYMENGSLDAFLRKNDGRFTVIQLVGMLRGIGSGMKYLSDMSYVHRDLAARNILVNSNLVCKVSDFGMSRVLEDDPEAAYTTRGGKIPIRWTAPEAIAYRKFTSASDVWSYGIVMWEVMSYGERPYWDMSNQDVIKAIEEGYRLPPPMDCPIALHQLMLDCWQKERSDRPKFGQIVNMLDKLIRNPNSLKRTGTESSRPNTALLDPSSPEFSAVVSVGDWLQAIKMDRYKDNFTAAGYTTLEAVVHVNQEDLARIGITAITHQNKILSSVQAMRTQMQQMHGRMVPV

[11] = molecular target: Ephrin type-A receptor 4 (Homo sapiens) (UniProt P54764); conditions: at 10 µM
[12] = molecular target: Ephrin type-A receptor 5 (Homo sapiens) (UniProt P54756); conditions: at 1 µM
Ephrin type-A receptor 5 (Homo sapiens), sequence (P54756 whole entry): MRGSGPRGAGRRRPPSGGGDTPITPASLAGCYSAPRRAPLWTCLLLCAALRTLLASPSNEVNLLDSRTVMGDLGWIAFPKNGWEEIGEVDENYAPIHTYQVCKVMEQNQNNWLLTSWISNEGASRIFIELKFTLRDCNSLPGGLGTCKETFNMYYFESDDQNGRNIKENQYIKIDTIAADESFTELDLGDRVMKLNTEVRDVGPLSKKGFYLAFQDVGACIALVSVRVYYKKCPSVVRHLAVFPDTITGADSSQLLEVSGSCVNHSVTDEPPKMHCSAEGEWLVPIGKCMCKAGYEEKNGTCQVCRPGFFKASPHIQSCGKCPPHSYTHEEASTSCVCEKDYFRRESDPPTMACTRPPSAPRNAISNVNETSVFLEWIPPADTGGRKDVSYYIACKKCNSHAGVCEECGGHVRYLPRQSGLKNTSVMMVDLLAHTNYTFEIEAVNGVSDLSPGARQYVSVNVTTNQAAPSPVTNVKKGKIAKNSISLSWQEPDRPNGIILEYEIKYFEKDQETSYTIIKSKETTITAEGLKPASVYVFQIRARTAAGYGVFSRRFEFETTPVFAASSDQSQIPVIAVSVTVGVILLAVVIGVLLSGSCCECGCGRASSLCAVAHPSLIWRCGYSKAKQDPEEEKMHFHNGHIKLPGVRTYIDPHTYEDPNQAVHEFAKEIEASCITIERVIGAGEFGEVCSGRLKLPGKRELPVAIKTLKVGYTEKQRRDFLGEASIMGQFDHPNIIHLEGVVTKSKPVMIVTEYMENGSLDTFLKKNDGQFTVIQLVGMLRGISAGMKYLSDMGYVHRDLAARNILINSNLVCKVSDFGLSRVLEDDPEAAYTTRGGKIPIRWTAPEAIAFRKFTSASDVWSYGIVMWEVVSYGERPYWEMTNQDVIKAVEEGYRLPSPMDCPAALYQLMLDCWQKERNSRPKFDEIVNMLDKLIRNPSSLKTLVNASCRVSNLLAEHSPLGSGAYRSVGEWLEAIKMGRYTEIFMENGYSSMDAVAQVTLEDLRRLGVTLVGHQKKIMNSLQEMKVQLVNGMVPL

[13] = molecular target: Ephrin type-A receptor 5 (Homo sapiens) (UniProt P54756); conditions: at 10 µM
[14] = molecular target: Ephrin type-A receptor 7 (Homo sapiens) (UniProt Q15375); conditions: at 1 µM
Ephrin type-A receptor 7 (Homo sapiens), sequence (Q15375 28-998 limits assumed): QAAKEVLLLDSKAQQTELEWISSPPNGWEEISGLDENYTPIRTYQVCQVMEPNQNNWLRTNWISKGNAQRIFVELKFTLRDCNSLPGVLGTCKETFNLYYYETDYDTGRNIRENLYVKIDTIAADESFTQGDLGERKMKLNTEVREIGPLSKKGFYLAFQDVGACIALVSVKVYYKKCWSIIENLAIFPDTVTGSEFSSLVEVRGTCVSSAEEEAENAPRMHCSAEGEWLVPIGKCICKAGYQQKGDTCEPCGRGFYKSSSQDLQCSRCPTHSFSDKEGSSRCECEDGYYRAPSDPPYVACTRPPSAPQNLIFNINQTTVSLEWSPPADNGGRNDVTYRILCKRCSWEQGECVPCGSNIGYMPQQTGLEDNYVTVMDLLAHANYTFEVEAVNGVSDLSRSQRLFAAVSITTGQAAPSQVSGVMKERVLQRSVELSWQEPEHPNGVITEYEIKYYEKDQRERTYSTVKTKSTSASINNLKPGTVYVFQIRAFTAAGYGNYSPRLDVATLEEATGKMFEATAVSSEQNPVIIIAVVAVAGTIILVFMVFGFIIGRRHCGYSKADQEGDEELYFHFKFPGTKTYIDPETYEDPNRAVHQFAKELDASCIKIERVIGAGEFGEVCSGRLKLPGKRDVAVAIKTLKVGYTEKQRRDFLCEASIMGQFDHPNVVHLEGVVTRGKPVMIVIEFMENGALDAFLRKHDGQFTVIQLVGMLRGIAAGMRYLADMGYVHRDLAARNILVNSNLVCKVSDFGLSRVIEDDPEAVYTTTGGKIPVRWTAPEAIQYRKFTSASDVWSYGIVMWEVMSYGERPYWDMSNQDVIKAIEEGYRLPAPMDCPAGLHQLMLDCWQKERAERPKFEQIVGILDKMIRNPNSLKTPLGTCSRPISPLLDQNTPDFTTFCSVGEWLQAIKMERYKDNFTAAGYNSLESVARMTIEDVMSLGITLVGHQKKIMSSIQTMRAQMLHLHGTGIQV

[15] = molecular target: Ephrin type-A receptor 7 (Homo sapiens) (UniProt Q15375); conditions: at 10 µM
[16] = molecular target: T5, Ephrin type-A receptor 8 (Homo sapiens) (UniProt P29322); conditions: at 1 µM
T5 sequence (whole entry): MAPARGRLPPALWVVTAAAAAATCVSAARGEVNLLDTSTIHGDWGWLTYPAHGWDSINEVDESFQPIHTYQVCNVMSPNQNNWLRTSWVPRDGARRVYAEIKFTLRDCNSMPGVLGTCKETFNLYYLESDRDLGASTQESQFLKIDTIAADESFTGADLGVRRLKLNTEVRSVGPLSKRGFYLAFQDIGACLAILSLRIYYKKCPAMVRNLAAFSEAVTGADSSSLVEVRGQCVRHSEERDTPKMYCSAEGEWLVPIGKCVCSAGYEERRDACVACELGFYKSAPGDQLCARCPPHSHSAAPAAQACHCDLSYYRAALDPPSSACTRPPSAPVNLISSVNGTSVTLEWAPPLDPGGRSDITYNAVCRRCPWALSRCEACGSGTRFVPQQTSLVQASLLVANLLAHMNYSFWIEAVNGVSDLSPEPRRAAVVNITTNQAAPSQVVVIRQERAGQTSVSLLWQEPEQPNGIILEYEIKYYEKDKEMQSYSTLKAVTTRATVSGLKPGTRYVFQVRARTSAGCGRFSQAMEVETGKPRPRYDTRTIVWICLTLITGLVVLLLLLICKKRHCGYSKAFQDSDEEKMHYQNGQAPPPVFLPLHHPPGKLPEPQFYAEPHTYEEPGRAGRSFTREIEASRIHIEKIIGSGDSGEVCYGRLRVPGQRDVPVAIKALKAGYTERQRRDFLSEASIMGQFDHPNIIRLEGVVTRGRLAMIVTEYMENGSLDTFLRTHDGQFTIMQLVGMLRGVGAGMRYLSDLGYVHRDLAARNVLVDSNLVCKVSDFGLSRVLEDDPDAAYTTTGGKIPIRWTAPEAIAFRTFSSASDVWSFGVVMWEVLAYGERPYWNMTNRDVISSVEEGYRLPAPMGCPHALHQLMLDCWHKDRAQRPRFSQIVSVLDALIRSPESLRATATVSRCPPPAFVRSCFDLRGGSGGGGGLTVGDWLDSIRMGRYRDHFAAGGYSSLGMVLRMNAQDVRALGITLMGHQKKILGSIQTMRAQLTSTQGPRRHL

[17] = molecular target: T5, Ephrin type-A receptor 8 (Homo sapiens); conditions: at 10 µM
[18] = molecular target: T6, Ephrin type-B receptor 1 (Homo sapiens) (UniProt P54762); conditions: at 1 µM
T6 sequence (whole entry): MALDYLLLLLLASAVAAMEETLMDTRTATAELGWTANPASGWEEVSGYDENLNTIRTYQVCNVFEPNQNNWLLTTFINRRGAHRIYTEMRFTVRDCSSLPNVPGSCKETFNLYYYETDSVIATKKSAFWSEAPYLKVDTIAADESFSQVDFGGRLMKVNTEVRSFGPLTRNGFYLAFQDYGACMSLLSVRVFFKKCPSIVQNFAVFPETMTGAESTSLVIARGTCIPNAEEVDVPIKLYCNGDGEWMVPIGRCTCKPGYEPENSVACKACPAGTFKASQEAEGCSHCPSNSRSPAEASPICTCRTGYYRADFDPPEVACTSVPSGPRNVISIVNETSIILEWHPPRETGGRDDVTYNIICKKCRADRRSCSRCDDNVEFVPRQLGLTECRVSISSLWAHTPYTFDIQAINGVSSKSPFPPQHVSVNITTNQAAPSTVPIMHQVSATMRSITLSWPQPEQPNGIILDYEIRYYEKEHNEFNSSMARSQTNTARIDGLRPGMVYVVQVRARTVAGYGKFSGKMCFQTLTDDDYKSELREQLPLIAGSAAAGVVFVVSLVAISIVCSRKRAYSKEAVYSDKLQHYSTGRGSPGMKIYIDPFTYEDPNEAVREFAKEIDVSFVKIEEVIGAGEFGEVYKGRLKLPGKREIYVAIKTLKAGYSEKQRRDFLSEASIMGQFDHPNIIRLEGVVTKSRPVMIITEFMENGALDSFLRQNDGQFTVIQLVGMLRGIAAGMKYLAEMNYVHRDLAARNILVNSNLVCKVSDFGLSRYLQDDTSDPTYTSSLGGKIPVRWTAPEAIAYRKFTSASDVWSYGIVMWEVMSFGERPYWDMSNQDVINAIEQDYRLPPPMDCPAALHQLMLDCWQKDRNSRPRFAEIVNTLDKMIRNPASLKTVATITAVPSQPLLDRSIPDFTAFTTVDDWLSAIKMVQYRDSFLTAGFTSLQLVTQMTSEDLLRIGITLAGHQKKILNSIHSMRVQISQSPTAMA

SMILES	residual activity [1]	residual activity [2]	residual activity [3]	residual activity [4]	residual activity [5]	residual activity [6]	residual activity [7]	residual activity [8]	residual activity [9]	residual activity [10]	residual activity [11]	residual activity [12]	residual activity [13]	residual activity [14]	residual activity [15]	residual activity [16]	residual activity [17]	residual activity [18]
Cc1nc2cc3nc(-c4cccs4)cnc3cc2n1C	14%	108%	87%	111%	121%	110%	105%	127%	94%	115%	96%	107%	114%	104%	90%	111%	96%	103%
Nc1ccc2ncnc(NCCc3ccc(Oc4ccccc4)cc3)c2c1	48%	103%	92%	107%	87%	98%	91%	95%	92%	125%	104%	110%	113%	112%	100%	104%	99%	114%
c1ccc2c(-c3ccncc3)c[nH]c2c1	60%	77%	21%	87%	69%	104%	92%	106%	92%	109%	98%	102%	111%	99%	84%	96%	92%	108%
